# Where a name gives a salt, the structure may show the parent alone. Over roughly 2,000 compounds, “fractional viability relative to vehicle” has its median near 0.92; the lowest 2% begin near 0.11. For the sample, the lowest values were picked, then their nearest neighbours and some compounds at random.
# Test system: TYKNU
# Experiment: fractional viability relative to vehicle; TYKNU is a high-grade serous ovarian cancer line; higher = less growth inhibition
# Settings: 72 h, genotype: OPA1 knockout (sgOPA1 #2)
# Method in brief: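 Drug treatment lasted 72 h, with cells grown at 37 °C in 5% CO2 in RPMI 1640 supplemented with 10% FBS. Beforehand, TYKNU control cells or their lentiCRISPRv2 knockout derivatives had been seeded at 500 cells per well into drug-stamped 384-well plates carrying a ~2100-compound library at 2 or 10 μM, in duplicate. Viability came from Cell Titer Glo luminescence, with averaged duplicate treatment wells normalised to duplicate control wells in the same plate position.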
Compound,fractional viability (2uM),fractional viability (10uM)
CCC[C@H](N[C@H]1CCc2cc(F)cc(F)c2C1)C(=O)Nc1cn(C(C)(C)CNCC(C)(C)C)cn1,0.786,0.87
O=C(O)C(S)=Cc1c[nH]c2ccc(F)cc12,0.79,0.825
Cc1ccc(S(=O)(=O)/C=C/C#N)cc1,0.121,0.09
CCNC(=O)C#Cc1ccc2c(C(=Nc3ccc(CN(C)C)cc3)c3ccccc3)c(O)[nH]c2c1,0.276,0.0913
C=CC(=O)Nc1cccc(Oc2nc(Nc3ccc(N4CCN(C)CC4)cc3)ncc2Cl)c1,0.825,0.5
COc1cc2c(Oc3ccc4[nH]c(C)cc4c3F)ncnc2cc1OCCCN1CCCC1 [Cediranib (AZD2171)],1.1,0.181
CN(C)c1ccc(C(=C2C=CC(=[N+](C)C)C=C2)c2ccc(N(C)C)cc2)cc1 [Crystal Violet],0.323,0.0953
Cc1c[nH]c(/C=C2\C(=O)Nc3ccccc32)c1CCC(=O)O,0.793,0.846
CC(C)C[C@H](NP(=O)(O)O[C@@H]1O[C@@H](C)[C@H](O)[C@@H](O)[C@H]1O)C(=O)N[C@@H](Cc1c[nH]c2ccccc12)C(=O)O [Phosphoramidon Disodium Salt],0.899,0.879
C1=N/C2=N/c3ccc(OCCN4CCCC4)c(c3)COC/C=C/COCc3cccc(c3)C(=C1)N2 [Pacritinib (SB1518)],0.318,0.0734
COc1cc(/C=C/C(=O)N2CCN(CC(=O)N3CCCC3)CC2)cc(OC)c1OC [Cinepazide maleate],0.929,0.991
C=CC(=O)Nc1cccc(Nc2nc(Nc3ccc(N4CCN(C(C)=O)CC4)cc3OC)ncc2C(F)(F)F)c1,0.781,0.431
CNC(=O)[C@@H](NC(=O)[C@H](CC(C)C)[C@H](O)C(=O)NO)C(C)(C)C [Marimastat(BB-2516)],0.952,0.73
O=C1NCCCc2c1oc1ccc(O)cc21,1.1,1.15
CNC(=O)c1ccccc1Nc1nc(Nc2ccc(N3CCOCC3)cc2OC)ncc1Cl,0.987,0.532
COc1cc(Nc2c(C#N)cnc3cc(OCCCN4CCN(C)CC4)c(OC)cc23)c(Cl)cc1Cl [Bosutinib (SKI-606)],0.995,0.284
CC(C)C[C@H](NC(=O)[C@H](CCc1ccccc1)NC(=O)CN1CCOCC1)C(=O)N[C@@H](Cc1ccccc1)C(=O)N[C@@H](CC(C)C)C(=O)[C@@]1(C)CO1 [Carfilzomib (PR-171)],0.0962,0.146
COc1cc2c(NC3CCN(CC4CCCCC4)CC3)nc(N3CCCN(C(C)C)CC3)nc2cc1OCCCN1CCCCC1,0.786,0.0322
CNCc1ccc(C)c(NC(=O)c2ccc(Nc3nc(-c4ccccc4)c4ccccc4n3)cc2)c1,1.13,0.134
C[C@H](NC(=O)[C@@H](O)c1cc(F)cc(F)c1)C(=O)N[C@@H]1C(=O)N(C)c2ccccc2-c2ccccc21,1.2,1.02
N#CC(=C(/N)Sc1ccccc1N)/C(C#N)=C(\N)Sc1ccccc1N,1.36,1.25

Compound,fractional viability (2uM),fractional viability (10uM)
COc1ccc(/C=C\c2cc(OC)c(OC)c(OC)c2)cc1O [Combretastatin A4],0.313,0.292
O=C1NC(=O)/C(=C/c2ccc(-c3ccc(F)cc3O)o2)S1,0.814,0.742
CNc1nc(Nc2cn(C(C)(C)C#N)nc2C)ncc1C(F)(F)F,0.801,0.885
CC(C)(C)c1ccc(S(=O)(=O)/C=C/C#N)cc1,0.357,0.0658
C[C@H](Nc1ncnc2nc[nH]c12)c1cc2cccc(Cl)c2c(=O)n1-c1ccccc1,0.926,1.05
CC1(C)CCC2=C(O1)c1ccccc1C(=O)C2=O [Beta-Lapachone],0.202,0.0483
CCCCC(C=O)NC(=O)C(CC(C)C)NC(=O)C(CC(C)C)NC(C)=O (centres undefined),0.8,0.939
CCS(=O)(=O)Nc1ccc2c(c1)/C(=C(/Nc1ccc(CN3CCCCC3)cc1)c1ccccc1)C(=O)N2 [Hesperadin],0.544,0.113
Nc1ncnc2c1C(=O)N(c1ccc([C@H]3CC[C@H](CC(=O)O)CC3)cc1)CCO2,0.723,0.773
Cn1c(=O)c(F)c(Nc2ccc(I)cc2F)c2c(=O)n(C[C@@H](O)CO)cnc21,0.516,0.403
CCc1ccc(OCc2ccccc2C(=O)Nc2ccc3nc(C)cc(N)c3c2)cc1,0.16,0.0251
NS(=O)(=O)NCCNc1nonc1/C(=N/O)Nc1ccc(F)c(Br)c1,0.817,0.783
CC(C)(C)NS(=O)(=O)c1cncc(-c2cc(F)c3nc(N)nn3c2)c1,1.04,1.06
C[C@H](NC(=O)/C(C#N)=C/c1cccc(Br)n1)c1ccccc1,0.867,0.0926
C=CC[N+]1([C@H]2C[C@H]3[C@@H]4CC[C@H]5C[C@H](O)[C@@H](N6CCOCC6)C[C@]5(C)[C@H]4CC[C@]3(C)[C@H]2OC(C)=O)CCCC1 [Rocuronium Bromide],1.16,1.11
O=C(Cc1cccc(OC(F)(F)F)c1)Nc1ccc(CCCCc2nnc(NC(=O)Cc3ccccn3)s2)nn1,0.25,0.2
CC(=O)Nc1ccc(C(=O)Nc2ccccc2N)cc1 [CI994 (Tacedinaline)],0.755,0.434
COc1cc2nc(N3CCN(C(=O)C4CCCO4)CC3)nc(N)c2cc1OC (stereo not drawn) [Terazosin HCl],1.14,1.15
C#CC[C@H](c1nc2cc(Cl)ccc2c(=O)n1Nc1ccccc1)N(CCCN)C(=O)c1cccc(Cl)c1F,0.562,0.0443
CCO[C@@H]1OC(=O)C[C@@H]1NC(=O)[C@@H]1CCCN1C(=O)[C@@H](NC(=O)c1ccc(N)c(Cl)c1)C(C)(C)C,0.969,0.919
O=C1O[C@H]([C@@H](O)CO)C([O-])=C1O.[Na+] [Sodium ascorbate],1.02,0.95
